Compound activity from PubChem.
Most compounds without a hit are left out; they make up all but 4.8% or so of the library.
SMARCA2 act – SMARCA2 (BRM) function activators, primary screen, cell-based, luminescence, high throughput. MG213 cells, MMTV-luciferase reporter, dexamethasone, overnight. activation, % at 9.1 µM. 370,000 tested, 1% active. AID 652017, 2013; in the data active means activation above about 7.8%;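 further: 0% = vehicle wells and 100% = reference activator wells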
DAX1 inh-1 – DAX1 (NR0B1) inhibitors, primary screen, cell-based, HEK293, Gal4-DAX1, luciferase luminescence | HEK293 Gal4-DAX1 luciferase reporter | inhibition, % at 6.75 µM | 340,000 tested, 0.99% active;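 active means inhibition above the mean over all tested compounds plus 3 SD, cut at about 4.2% in these data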;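 further: 0% = DAX1-transfected cells with DMSO and 100% = empty-vector control cells with DMSO; inhibition shows as a rise in luminescence from relieved DAX1 repression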
Target sequence (P51843 207-470 limits assumed): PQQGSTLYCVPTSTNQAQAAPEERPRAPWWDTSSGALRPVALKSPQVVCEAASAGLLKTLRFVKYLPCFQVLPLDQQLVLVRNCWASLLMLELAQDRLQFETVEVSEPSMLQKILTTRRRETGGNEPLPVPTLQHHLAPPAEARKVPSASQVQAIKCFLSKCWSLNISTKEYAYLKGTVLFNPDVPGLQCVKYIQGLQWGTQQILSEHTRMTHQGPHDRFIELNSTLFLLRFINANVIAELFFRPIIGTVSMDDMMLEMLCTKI
hcDAF12 agonist – H. contortus DAF-12 nuclear receptor activators, primary screen, cell-based, luminescence, HEK293, lit1-tk-luc reporter. HEK293 hcDAF-12 lit1-tk-luc reporter; 0% DMSO, 100% Δ7-dafachronic acid. 370,000 tested, 1.4% active. activation, % at 6.8 µM. AID 652067, 2013;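 active means activation above the mean of all tested compounds plus 3 SD, cut at about 5.5% in these data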;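 further: 100% = response to 3 µM Δ7-dafachronic acid high control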
DAX1 inh-2 – DAX1 (NR0B1) inhibitors on StAR promoter, primary screen, cell-based, luminescence, SF-1 (NR5A1), full-length DAX-1; HEK293T StAR-luciferase reporter, SF-1/DAX-1 repression relief; inhibition, % at 6.8 µM; 370,000 tested, 1.1% active; AID 652010, 2013;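 active means inhibition above the mean over all tested compounds plus 3 SD, cut at about 3.6% in these data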;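 further: 0% = DAX-1 cells with DMSO and 100% = cells lacking DAX-1 with DMSO; higher inhibition means more luminescence from relief of DAX-1 repression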
ssDAF12 agonist – S. stercoralis DAF-12 nuclear receptor activators, primary screen, cell-based, luminescence, HEK293, GRIP1 co-expression, lit1-tk-luc; HEK293 ssDAF-12/GRIP1 lit1-tk-luc reporter; % of 3 µM dafachronic acid response; activation, % at 6.8 µM; 370,000 tested, 1% active; AID 652126, 2013;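 active means activation above the mean over all tested compounds plus 3 SD, cut at about 0.9% in these data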;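 further: 0% = DMSO-only wells and 100% = 3 µM delta7-dafachronic acid wells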
hgDAF12 agonist – H. glycines DAF-12 receptor agonists, primary screen, cell-based, luminescence, HEK293, GAL4 fusion, UAS-luciferase; AID 687014, 2013; Nuclear hormone receptor DAF-12 (Heterodera glycines), GAL4 fusion; 370,000 tested, 1.8% active; HEK293 GAL4-hgDAF12 UAS-luciferase reporter, agonist luminescence; normalized to butyrate control; activation, % at 6.8 µM;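 active means activation above a cutoff set at the mean of all screened compounds plus 3 SD, cut at about 10% in these data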;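 further: 0% = DMSO wells and 100% = sodium butyrate wells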
* hit, by the source's call; nt = not tested or not shown.

SMILES	SMARCA2 act	DAX1 inh-1	hcDAF12 agonist	DAX1 inh-2	ssDAF12 agonist	hgDAF12 agonist
NC(=N\N=Cc1ccco1)/C(N)=N/N=Cc1ccco1	6.5	3.8	1.7	0.8	-0.6	1.3
Oc1cccc(N2CCN(c3cccc(O)c3)CC2)c1	7.8*	nt	2.0	1.0	0.9*	8.9
CCCC(C)C(=O)NC1CCCCN(Cc2ccc(C)cc2)C1=O (stereo unspecified)	-3.1	nt	-2.8	-1.7	0.2	0.1
COc1ccc(/C=C/C(=O)NC(=S)Nc2cc([N+](=O)[O-])ccc2O)cc1OC	-2.2	0.2	-1.7	2.1	-2.0	4.1
Cc1cc(C)cc(C(=O)OCCN(C)C2CN(Cc3cn(Cc4ccccc4F)nn3)S(=O)(=O)C2)c1 (stereo unspecified)	-0.7	nt	-1.8	-1.2	-1.9	0.1
O=C(CN1CCc2onc(-c3ccc(-n4cc(COc5ccc([N+](=O)[O-])cc5)nn4)cc3)c2C1=O)N1CCOCC1	-3.9	nt	-1.0	-1.0	-1.6	-0.8
O=C(N(c1ccccn1)c1ccccn1)C12CC3CC(CC(Cl)(C3)C1)C2	7.1	1.3	6.2*	-0.3	-2.1	-0.2
Cc1ncoc1C(=O)N1CCc2c([nH]c3ccccc23)C1C(C)(C)C (stereo unspecified)	-4.0	1.0	5.6*	2.6	1.0*	-0.1
COC(=O)C1=C(C)OC(N)=C(C#N)C1c1ccccc1 (stereo unspecified)	0.5	-0.6	-0.6	0.3	-1.3	0.1
Cc1cc(NC(=O)CCC(=O)N(CC(=O)NCC2CCCO2)c2ccc(F)c(Cl)c2)no1 (stereo unspecified)	-0.8	4.2*	-1.7	-0.1	-1.2	-1.2
CCOc1ccc2nc(SCC(=O)N(C)C3CCS(=O)(=O)C3)[nH]c2c1 (stereo unspecified)	-4.9	-0.4	-0.6	0.8	0.2	1.3
O=C(OCc1cn(Cc2cccc(Cl)c2)nn1)N1CCCC1	-0.8	nt	-2.0	-0.5	-0.9	0.7
O=C(CSc1nnc(COc2ccccc2)n1Cc1ccco1)Nc1ccc(OCc2ccccc2)cc1	1.1	nt	-1.9	-1.8	-0.9	4.2
COc1ccc(/C=N\NC(=O)c2ccc([N+](=O)[O-])c(C)c2)cc1COc1ccccc1C(N)=O	-0.7	-0.3	-3.5	-3.0	-1.5	-2.3
O=C(Nc1ccc2c(c1)OCCO2)C(c1ccc(C(F)(F)F)cc1)n1c(=O)c(-c2cc3ccccc3[nH]2)nc2ccccc21 (stereo unspecified)	6.8	nt	5.2	0.8	0.2	5.0
CCCCCSc1nnc(-c2cc(Br)ccc2N)c(=O)[nH]1	-3.9	1.1	0.6	-0.9	-0.2	0.4
COC(=O)[C@]12C[C@H](CC(=O)N3CCCCC3)C(=O)N(CCc3ccc(OC)c(OC)c3)C1=C[C@H](C1CCCC1)O[C@@H]2C	4.2	nt	-2.0	0.3	-1.6	0.0
COc1ccc(-c2cc(C(=O)NC3CCCC3)no2)cc1	4.4	3.0	6.5*	1.5	-0.3	11.9*
COc1ccc2nc(SCC(=O)C(C)(C)C)[nH]c2c1	4.2	4.5*	1.0	0.5	-0.6	8.2
S=C(NC1CCCCC1)N1CCOCCOCCN(C(=S)NC2CCCCC2)CCOCC1	-1.5	nt	0.9	0.0	-1.2	-0.9
CCSc1ccccc1C(=O)Nc1cccnc1	-1.8	4.7*	-1.1	0.7	-0.7	2.9
O=C(NS(=O)(=O)c1cccc(F)c1)[C@H]1O[C@@H](n2ccc(=O)[nH]c2=O)[C@H](O)[C@@H]1O	-2.9	nt	-0.8	-1.0	-1.1	6.0
O=C(c1ccco1)N1CCN(C(=O)c2cc(Cl)nc3ccccc23)CC1	-3.7	-0.4	2.2	-0.4	1.2*	0.9
COc1ccc(CC(=O)Nc2ccc(-c3cn4ccccc4n3)cc2)cc1OC	2.6	-2.0	-3.0	-0.4	-1.5	1.0
O=C(COc1ccc(CO)cc1Cl)Nc1ccc(F)cc1	3.1	-0.4	5.0	2.8	0.5	10.9*
CC(C)Oc1ccc(N2CC(C(=O)Nc3ccc4c(c3)OCO4)CC2=O)cc1 (stereo unspecified)	-0.8	4.2	1.3	-0.5	1.4*	-0.5
COC(=O)[C@]12CCCCC=C1N(Cc1ccc(OC)cc1)C(=O)[C@@H]2CC(=O)NCCCCc1ccccc1	-0.3	nt	-2.4	-1.1	-1.2	3.2
